Data on 44 molecules can be found in PubChem BioAssay AID485358 (National Center for Advancing Translational Sciences (NCATS), 2010).

Among all 340,000 compounds or so, about 1,800 (0.53%) were called active. Only a selection was taken, and actives are over-represented in it overall. A number with no mark means an inactive call.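 Rule for the calls: active = activation over 3 SD above normal in the single-dose calcium agonist read (cut at about 30% in these data); inactive = the rest.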

Sequence of D(2) dopamine receptor (Homo sapiens) (P14416 whole entry, looked up): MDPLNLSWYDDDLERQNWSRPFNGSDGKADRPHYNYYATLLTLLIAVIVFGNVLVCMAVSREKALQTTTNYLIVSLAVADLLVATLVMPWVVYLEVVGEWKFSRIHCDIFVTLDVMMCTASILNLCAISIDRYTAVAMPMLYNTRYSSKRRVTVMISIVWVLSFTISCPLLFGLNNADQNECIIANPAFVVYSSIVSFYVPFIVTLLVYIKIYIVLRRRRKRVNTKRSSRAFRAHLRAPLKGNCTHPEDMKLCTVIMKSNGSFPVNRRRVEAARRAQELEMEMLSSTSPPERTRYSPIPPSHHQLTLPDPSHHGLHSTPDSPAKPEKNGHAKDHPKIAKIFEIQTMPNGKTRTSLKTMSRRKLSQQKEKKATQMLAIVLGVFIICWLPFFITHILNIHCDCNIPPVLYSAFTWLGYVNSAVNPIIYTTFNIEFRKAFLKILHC

The experiment concerns the target D(2) dopamine receptor (Homo sapiens) (UniProt P14416). The experiment in a line: HTS Assay for Allosteric Agonists of the Human D2 Dopamine Receptor: Primary Screen for Agonists. Note: 0% is about no effect. Conditions: HEK293 T-REx D2 cells, calcium flux agonist mode; at 2 µM; stronger effect = higher value. The method, boiled down: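 In this primary screen, compounds producing a positive calcium signal within 180 s of addition to tetracycline-induced, force-coupled HEK293 Trex D2 cells are flagged; cells are dye-loaded with a no-wash calcium kit beforehand.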
For `CCOC(=O)CC1C(=O)NCCN1c1nc2c(C)cccn2c(=O)c1/C=C1\SC(=S)N(C(C)CC)C1=O` (centres undefined), the activation was 61.9% (active).

In the case of `COc1ccc(NC(=O)CN2CCCN(Cc3ccccc3)S2(=O)=O)cc1`, the activation was -1.11%.

Regarding `CCn1c2ccccc2c2nnc(SCC(=O)O)nc21`, the activation is -0.808%.

As to `COc1cc2[nH]c(=S)n(CCN3CCCCC3C)c(=O)c2cc1OC` (centres undefined), the activation was 1.14%.

In the case of `O=C(CSC1CC(=O)N(CCc2ccccc2)C1=O)Nc1ccc(Cl)cc1` (centres undefined), the activation is 49.2% (active).

As to `CCN(CC)CCC(c1ccc2c(c1)OCO2)c1c(OC)cc(OC)c2c(-c3ccccc3)cc(=O)oc12` (centres undefined), the activation was -1.38%.

With `Cc1ccccc1Nc1nc(N)nc(CSc2nnc3ccccn23)n1`, the activation was 0.185%.

With `CC(=O)Nc1ccc(OCC(O)CN2CCN(c3ccccc3Cl)CC2)cc1` (centres undefined), the activation was 71.6% (active).

On to `CC(CCc1ccccc1)NC(=O)c1cnc(Cl)c(Cl)c1` (centres undefined), for which the activation was -0.256%.

Take `CC1CCN(CC(O)COc2ccc(C(=O)c3ccccc3)cc2)CC1` (centres undefined): the activation is -0.0837%.

For the molecule `Fc1ccc(-c2nc(Nc3cccc(Cl)c3)nc3c2COc2ccccc2-3)cc1`, the activation was -1.77%.

For the molecule `CCn1c(=O)c(=O)n(CC)c2cc(N3CCCCC3)c(NC(=O)c3ccc(Cl)cc3)cc21`, the activation was -0.0698%.

In the case of `COc1ccc(S(=O)(=O)NCC(c2ccc(N(C)C)cc2)N2CCCC2)cc1` (centres undefined), the activation is -2.12%.

Take `Cc1ccc2c(=O)oc(N(C)C)nc2c1`: the activation was -0.369%.

With `C=Cc1ccc(Cn2c(C(=O)OC)cc3sc(C)cc32)cc1`, the activation was 0.446%.

With `COc1ccc(-c2cn3nc(N4CCC(C(=O)Nc5cccc(C)c5C)CC4)sc3n2)cc1`, the activation was 1.52%.

Turning to `CO/N=C/c1cn(-c2ccc(Cl)cc2)nn1`, the activation is 33.3% (active).

Turning to `COc1cccc(-c2ccc3c(c2)S(=O)(=O)c2cccc(C(=O)O)c2C3=O)c1OC`, the activation is 1.73%.

With `Cc1ccccc1CNC(=O)C(=O)NCC(c1cccs1)S(=O)(=O)c1cccs1` (centres undefined), the activation is 0.367%.

Turning to `COC(c1ccccc1)c1nnc(CCC(=O)N2CCN(CCOc3ccccc3)CC2)o1` (centres undefined), the activation was 47% (active).

On to `COc1cccc(OC)c1OCCN1CCN(C(=O)c2ccco2)CC1`, for which the activation is 87.8% (active).

On to `CCn1cc(C(=O)N2CCN(c3cc(Cl)ccc3C)CC2)c(=O)c2cc(S(=O)(=O)N3CCCC3)ccc21`, for which the activation is 0.428%.

`O=C(COc1coc(CN2CCN(c3ccccc3)CC2)cc1=O)Nc1ccccc1F`: the activation is 45.8% (active).

Turning to `Cc1c(CC(=O)N2CCN(C(=O)C3COc4ccccc4O3)CC2)c(=O)oc2c(O)c(O)ccc12` (centres undefined), the activation was 86.6% (active).

As to `Cc1ccc(NC(=O)O/N=C/c2cccc([N+](=O)[O-])c2)cc1`, the activation is 1.09%.

Regarding `COc1ccc(Cl)cc1NC(=O)Cn1c(=O)c2ccccc2n2nncc12`, the activation was 0.159%.

For `OC(COc1cccc2ccccc12)CN1CCN(c2ccccn2)CC1` (centres undefined), the activation is 66.3% (active).

Take `COc1ccc(OC)c2sc(N3CCN(C(=O)C4COc5ccccc5O4)CC3)nc12` (centres undefined): the activation is -0.0345%.

`COc1cc(OC)c(NC(=O)Cc2ccc(-n3c(C)nc4cccnc43)cc2)cc1Cl`: the activation was -0.621%.

For `COc1cc(Cl)c(NC(=O)C(NS(=O)(=O)c2cccs2)C(C)C)c(OC)c1` (centres undefined), the activation is 0.0329%.

For `CCNS(=O)(=O)c1ccc(NC(=O)CSc2nc(-c3ccco3)cc(C(F)(F)F)n2)cc1`, the activation was -0.45%.

As for `O=C(NCc1ccc(F)cc1)c1ccc(Cn2c(SCc3ccc(F)cc3)nc3cccnc32)cc1`, the activation is 1.06%.

As to `COc1cccc(CNc2nccn(-c3ccc(OC)c(OC)c3)c2=O)c1`, the activation is 0.433%.

Turning to `Cc1ccccc1NC(=O)c1cc2c([nH]c1=O)CC(C)(C)CC2=O`, the activation was 0.0984%.

With `O=C(c1ccc(Cl)cc1)c1ccc(OCC(O)CN2CCCCC2)cc1` (centres undefined), the activation is 0.406%.

With `CCCCOc1ccc(CN2C(=O)C(=O)c3cc(Br)cc(C)c32)cc1OC`, the activation was -0.896%.

Turning to `COc1ccc(CCNC(=O)c2cc3cccc4c3n2CC(C)S4)c(OC)c1OC` (centres undefined), the activation was -0.932%.

Take `Cn1c(=O)cc(OCC(=O)N2CCN(c3ccccc3)CC2)c2ccccc21`: the activation was 0.681%.

Regarding `CCOC(=O)c1c(C)[nH]c(C)c1S(=O)(=O)NCC(=O)NCc1cccc(C)c1`, the activation was 0.112%.

In the case of `CCN(CCCNC(=O)CSc1cc(=O)n(C)c2cc(Cl)ccc12)c1cccc(C)c1`, the activation is 0.221%.

Regarding `CS(=O)(=O)N1CCN(CC(=O)NC2CCCC2)CC1`, the activation is -0.0909%.

Regarding `CCOc1ccc(/C=C(\C#N)c2nc3ccccc3c(=O)[nH]2)cc1OC`, the activation is -1.7%.

As for `COc1ccccc1C(=O)Nc1c(C(=O)N(C)Cc2ccccc2)sc2nc(C)c(Cl)c(C)c12`, the activation is 0.563%.

For `CS(=O)(=O)c1ccc(Cl)c(NC(=O)COC(=O)c2cccc(S(=O)(=O)N3CCCC3)c2)c1`, the activation is -0.318%.
